Experimental data reported in the supplement of paper PMC13380429.

Tested on: Vero E6 infected with SARS-CoV-2
Assay: inhibition of SARS-CoV-2 cytopathic effect; higher = more antiviral protection, active = above 15
Details: 48 h

Measured: inhibition of SARS-CoV-2 cytopathic effect

N#C[C@H](O[C@@H]1O[C@H](CO[C@@H]2O[C@H](CO)[C@@H](O)[C@H](O)[C@H]2O)[C@@H](O)[C@H](O)[C@H]1O)c1ccccc1 [amygdalin]
inactive: 1 nM 0.51% | 8.33 nM -1.9% | 100 nM 0.79% | 833.33 nM -1.12% | 10000 nM 0.27%

N=C1NC(=O)/C(=C/c2ccc(O)cc2)S1 [mirin]
inactive: 1 nM -0.65% | 8.33 nM 0.66% | 100 nM -0.71% | 833.33 nM -3.88% | 10000 nM 1.33%

Cc1cc(OCCN2CCOCC2)nn1-c1ccc2ccccc2c1
inactive: 1 nM -2.51% | 8.33 nM -1.6% | 100 nM -2.06% | 833.33 nM 0.03% | 10000 nM 1.91%

CN(C)CCCN1c2ccccc2Sc2ccccc21 [promazine]
inactive: 1 nM 2.47% | 8.33 nM -1.16% | 100 nM 0.93% | 833.33 nM 0.57% | 10000 nM -0.38%

CN(C)C(=O)N[C@H]1CC[C@H](CCN2CCN(c3cccc(Cl)c3Cl)CC2)CC1 [cariprazine]
inactive: 1 nM -2.57% | 8.33 nM 1.1% | 100 nM -0.14% | 833.33 nM 3.01% | 10000 nM -3.84%

CC(C)(C)NCC(O)COc1cccc2[nH]c(=O)[nH]c12 (stereo not given)
inactive: 1 nM -0.75% | 8.33 nM -0.25% | 100 nM -0.12% | 833.33 nM -0.11% | 10000 nM -0.04%

CC1(C)[C@@H]2C[C@@H](O)[C@@](C)(O)[C@H]1C2 [2,3-cis/exo-pinanediol]
inactive: 1 nM -0.96% | 8.33 nM 1.89% | 100 nM 2.23% | 833.33 nM -0.64% | 10000 nM 2.13%

CNC1CCCN(c2c(F)cc3c(=O)c(C(=O)O)cn(C4CC4)c3c2OC)C1 (stereo not given) [balofloxacin]
inactive: 1 nM -2.96% | 8.33 nM 0.66% | 100 nM 1.91% | 833.33 nM 1.72% | 10000 nM 2.43%

C/C(=C\c1csc(C)n1)[C@@H]1C[C@@H]2O[C@]2(C)CCC[C@H](C)[C@H](O)[C@@H](C)C(=O)C(C)(C)[C@@H](O)CC(=O)O1 [epothilone-B]
inactive: 1 nM -1.66% | 8.33 nM -5.81% | 100 nM -4.92% | 833.33 nM -0.91% | 10000 nM -0.53%

CC(=O)NCCC(=O)N[C@@H](Cc1c[nH]cn1)C(=O)O [N-acetylcarnosine]
inactive: 1 nM 1.19% | 8.33 nM 1.23% | 100 nM -0.15% | 833.33 nM -2.97% | 10000 nM 4.18%

N=C1N[C@H]2[C@H](CS[C@H]2CCCCC(=O)O)N1 [2-iminobiotin]
inactive: 1 nM -0.5% | 8.33 nM 1.48% | 100 nM -1.14% | 833.33 nM -2.01% | 10000 nM -2.17%

CCCC(=O)O[C@]1(C(=O)CO)CC[C@H]2[C@@H]3CCC4=CC(=O)CC[C@]4(C)[C@H]3[C@@H](O)C[C@@]21C [hydrocortisone-butyrate]
inactive: 1 nM -1.77% | 8.33 nM 1.01% | 100 nM 3.36% | 833.33 nM 5.42% | 10000 nM 0.11%

C=C[C@@]1(C)CC(=O)[C@]2(O)[C@@]3(C)[C@@H](O)CCC(C)(C)[C@@H]3[C@H](O)[C@H](OC(C)=O)[C@@]2(C)O1 [colforsin]
inactive: 1 nM 2% | 8.33 nM 2.29% | 100 nM 2.56% | 833.33 nM -1.53% | 10000 nM 0.905%

COc1cccc(CCc2ccccc2OCC(CN(C)C)OC(=O)CCC(=O)O)c1 (stereo not given) [sarpogrelate]
inactive: 1 nM -0.45% | 8.33 nM -1.71% | 100 nM -2.81% | 833.33 nM -0.22% | 10000 nM -1.72%

C=C1CC[C@H](O)C/C1=C/C=C1\CCC[C@]2(C)[C@@H]([C@H](C)/C=C/[C@H](C)C(C)C)CC[C@@H]12 [ergocalciferol]
inactive: 1 nM 0.88% | 8.33 nM 0.86% | 100 nM 0.95% | 833.33 nM 0.55% | 10000 nM 0.72%

CC(C)Cn1cnc2c1c(=O)n(C)c(=O)n2C [isbufylline]
inactive: 1 nM -1.81% | 8.33 nM 0.75% | 100 nM 0.2% | 833.33 nM -0.05% | 10000 nM 1.65%

N=C1CCCN1Cc1[nH]c(=O)[nH]c(=O)c1Cl [tipiracil]
inactive: 1 nM 2.52% | 8.33 nM 2.02% | 100 nM 0.58% | 833.33 nM -1.37% | 10000 nM 2.84%

Cc1nn(-c2ccccc2)c(C)c1/C=N/N1CCN(Cc2ccccc2)CC1
inactive: 1 nM -4.74% | 8.33 nM 0.23% | 100 nM -0.84% | 833.33 nM -0.98% | 10000 nM -0.87%

C[C@]12CCC(=O)C=C1[C@@H]1C[C@@H]1[C@H]1[C@@H]3[C@@H]4C[C@@H]4[C@@]4(CCC(=O)O4)[C@@]3(C)CC[C@@H]12 [drospirenone]
inactive: 1 nM -10.6% | 8.33 nM -1.07% | 100 nM -3.16% | 833.33 nM 0.94% | 10000 nM 5.09%

CC(C)=CCC[C@](C)(O[C@@H]1O[C@H](CO)[C@@H](O)[C@H](O)[C@H]1O)[C@H]1CC[C@]2(C)[C@@H]1[C@H](O)C[C@@H]1[C@@]3(C)CC[C@H](O[C@@H]4O[C@H](CO)[C@@H](O)[C@H](O)[C@H]4O[C@@H]4O[C@H](CO)[C@@H](O)[C@H](O)[C@H]4O)C(C)(C)[C@@H]3CC[C@]12C [ginsenoside-RD]
inactive: 1 nM -2.36% | 8.33 nM -1% | 100 nM 2.51% | 833.33 nM 0.27% | 10000 nM 0.18%

C=CC(C)(C)c1cc(/C=C/C(=O)c2ccc(O)cc2)c(OC)cc1O [licochalcone-A]
inactive: 1 nM -0.14% | 8.33 nM 0.43% | 100 nM -0.55% | 833.33 nM -9.62% | 10000 nM 8.6%

CCC(CO)(C(=O)OC1CC2CCC(C1)[N+]2(C)C)c1ccccc1 (stereo not given) [troventol]
inactive: 1 nM 1.78% | 8.33 nM 6.67% | 100 nM 0.13% | 833.33 nM -1.03% | 10000 nM 2.53%

CCCC(=O)Nc1ccc(OCC(O)CNC(C)C)c(C(C)=O)c1 (stereo not given) [acebutolol]
inactive: 1 nM 4.4% | 8.33 nM 2.88% | 100 nM 3.43% | 833.33 nM -2.09% | 10000 nM 3.92%

c1ccc([C@@H]2C[C@H]2NC2CCNCC2)cc1
inactive: 1 nM -2.71% | 8.33 nM 1.14% | 100 nM 0.53% | 833.33 nM 1.44% | 10000 nM -2.6%

CC(C)(O)CC(=O)O [beta-hydroxy-beta-methylbutyrate]
inactive: 1 nM 3.1% | 8.33 nM -2.04% | 100 nM -6.91% | 833.33 nM -3.9% | 10000 nM -3.42%

FC(F)c1nc2ccccc2n1-c1nc(N2CCOCC2)nc(N2CCOCC2)n1
inactive: 1 nM -2.17% | 8.33 nM -0.7% | 100 nM 0.03% | 833.33 nM -2.96% | 10000 nM -6.67%

Oc1nc(O)c2cn[nH]c2n1 [oxypurinol]
inactive: 1 nM -1.15% | 8.33 nM -1.53% | 100 nM -2.43% | 833.33 nM -2.52% | 10000 nM 1.11%

CCc1c(C(=O)NCCc2ccc(N3CCCCC3)cc2)[nH]c2ccc(Cl)cc12
inactive: 1 nM 1.1% | 8.33 nM 2.93% | 100 nM 4.96% | 833.33 nM 2.28% | 10000 nM -2.19%

O=C(O)c1ccc(N2N=C(Cc3ccccc3)/C(=C\c3ccc(-c4ccccc4F)o3)C2=O)cc1
inactive: 1 nM -0.59% | 8.33 nM 0.52% | 100 nM -1.43% | 833.33 nM 1.97% | 10000 nM -1.44%

Cc1cccc(C)c1NC(=O)[C@@H](C)N [tocainide]
inactive: 1 nM 1.21% | 8.33 nM 0.17% | 100 nM -6.26% | 833.33 nM 1.04% | 10000 nM -4.59%

CN(C)CCCN1c2ccccc2Sc2ccc(C(F)(F)F)cc21 [triflupromazine]
inactive: 1 nM 1.3% | 8.33 nM -0.49% | 100 nM -1.51% | 833.33 nM 1.78% | 10000 nM 0.59%

N[C@@H](Cn1oc(=O)[nH]c1=O)C(=O)O [L-quisqualic-acid]
inactive: 1 nM -3.6% | 8.33 nM 3.03% | 100 nM 2.21% | 833.33 nM -1.93% | 10000 nM 0.17%

C[C@]12CC[C@H](O)C[C@H]1CC[C@@H]1[C@@H]2C[C@@H](O)[C@]2(C)[C@@H](C3=CC(=O)OC3)CC[C@]12O [digoxigenin]
inactive: 1 nM -0.69% | 8.33 nM -0.54% | 100 nM -6.58% | 833.33 nM -10.3% | 10000 nM -14.1%

COc1cc2ncc(-c3ccccc3)nc2cc1OC [tyrphostin-AG-1296]
inactive: 1 nM 1.41% | 8.33 nM 0.53% | 100 nM 0.84% | 833.33 nM -1.04% | 10000 nM -1.96%

Nc1cc(Cl)c(N=C2NCCN2)c(Cl)c1 [apraclonidine]
inactive: 1 nM -2.77% | 8.33 nM 1.32% | 100 nM -1.3% | 833.33 nM -1.26% | 10000 nM -0.76%

COc1ccc2c(c1)C=C1Cn3c-2c(C2CCCCC2)c2ccc(cc23)C(=O)NS(=O)(=O)N(C)CCOCCN(C)C1=O
inactive: 1 nM 3.67% | 8.33 nM 0.37% | 100 nM 0.59% | 833.33 nM 2.72% | 10000 nM 8.22%

Cn1nnnc1SCC1=C(C(=O)O)N2C(=O)[C@@H](NC(=O)[C@H](OC=O)c3ccccc3)[C@H]2SC1 [cefamandole-nafate]
inactive: 1 nM -1.93% | 8.33 nM -0.03% | 100 nM -2.69% | 833.33 nM -3.24% | 10000 nM -0.65%
